Sampled rows, rich in hits. Any-hit rate of the full collection: about 19%.
IL1B secr inh: qHTS for Inhibitors of Inflammasome Signaling: IL-1-beta AlphaLISA Primary Screen. THP-1 LPS/ATP IL-1B secretion, AlphaLISA, 16 h; active compounds read low. activity change, % at 57.5 µM. actives 4.7% (n = 360,000). AID 743279, 2014; in the data active means activity change below about -50%; inconclusive means mostly about -30% to -49%; further: on the % scale 0 is the no-effect control and ±100 the full control effect
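Secreted IL-1B measured by AlphaLISA bead assay after 16 h compound exposure of THP-1 cells; compounds (final up to 57.5 uM) added 1 h before LPS (250 ng/mL) and ATP (1.25 mM) stimulation; lower signal means less secretion.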
HepG2 tox: qHTS for Inhibitors of TGF-b: Cytotox Counterscreen; actives 0.76% (n = 410,000); HepG2 CAGA-GFP viability, ATP luminescence, 18 h; Potency, µM (titrated, usually from 46.1 µM), inactives show top-dose activity change, negative = cytotoxicity, actives largely listed as cytotoxic; further: potency means the concentration at half of the fitted maximal effect
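HepG2 CAGA-GFP cells (1000/well, DMEM with 1% FBS) received compound, then TGF-beta at 500 pg/mL final, and were incubated 18 hours at 37 degrees C. Viability was read by CellTiter-Glo luminescence. Media-only wells were set as complete cell-killing and DMSO as no toxicity.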
TGFb SMAD3 inh: qHTS for Inhibitors of TGF-b | HepG2 CAGA-GFP TGF-b/SMAD3 reporter, GFP fluorescence, 18 h; TGF-beta stimulated, 500 pg/mL final | Potency, µM (series often up to 46.1 µM), without a hit: at the top dose activity, negative = inhibition, actives largely listed as inhibitors | actives 1.2% (n = 410,000); further: potency means the concentration at half of the fitted maximal effect; on the % scale 0 is the no-effect control and ±100 the full control effect; nearly all actives have a fitted effect of over 65% in size
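First, reporter cells (HEPG2 CAGA-GFP) rested 2 h at 37 degrees C. Next, compounds were pinned in and TGF-beta added to 500 pg/mL final. After 18 h, GFP was imaged per cell and summed per well.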
DT40 TDP1 no CPT: qHTS for Inhibitors of human tyrosyl-DNA phosphodiesterase 1 (TDP1): qHTS in cells in absence of CPT. DT40 Tdp1-/- hTDP1 cells, no CPT, ATP luminescence, 48 h. actives 15% (n = 420,000). Potency, µM (highest dose often 46.2 µM), for the others: at the highest dose activity change, negative = growth inhibition, usual class: inhibitors. AID 686978, 2013; further: potency means the concentration at half of the fitted maximal effect; on the % scale 0 is the no-effect control and ±100 the full control effect; nearly all actives have a fitted effect of over 55% in size
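No-CPT arm: Tdp1-/-;hTDP1 DT40 cells (400/well) plus compounds, incubated ≥48 hr at 37 °C. Readout CellTiter-Glo luminescence.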
ASM inhibitor: Inhibitors of Secretory Acid Sphingomyelinase (S-ASM): qHTS; placental ASM, HMU-PC fluorogenic substrate, 60 min; Potency, µM (series often up to 57.5 µM), inactives show at the highest dose activity change, negative = inhibition, usual class: inhibitors; actives 0.006% (n = 340,000); AID 504937, 2011; further: potency means the concentration at half of the fitted maximal effect
Target sequence (P17405 47-631 limits assumed): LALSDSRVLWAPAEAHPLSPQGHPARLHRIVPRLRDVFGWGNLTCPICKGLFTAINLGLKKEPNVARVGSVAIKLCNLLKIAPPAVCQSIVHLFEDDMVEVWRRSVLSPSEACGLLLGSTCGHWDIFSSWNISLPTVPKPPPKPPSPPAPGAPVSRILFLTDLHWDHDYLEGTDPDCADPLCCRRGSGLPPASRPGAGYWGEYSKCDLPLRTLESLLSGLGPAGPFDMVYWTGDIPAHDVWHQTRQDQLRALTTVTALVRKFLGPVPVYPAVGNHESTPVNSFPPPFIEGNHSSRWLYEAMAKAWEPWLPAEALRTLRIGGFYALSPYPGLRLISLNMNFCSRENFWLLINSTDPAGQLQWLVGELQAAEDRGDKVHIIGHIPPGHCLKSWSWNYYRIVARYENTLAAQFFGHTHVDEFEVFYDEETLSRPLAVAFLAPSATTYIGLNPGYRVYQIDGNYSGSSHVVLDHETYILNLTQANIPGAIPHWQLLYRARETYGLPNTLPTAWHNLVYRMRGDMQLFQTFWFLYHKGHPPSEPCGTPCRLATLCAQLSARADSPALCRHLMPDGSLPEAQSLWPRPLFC
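qHTS format. ASM enzyme prepared from human placenta hydrolyses the fluorogenic substrate HMU-PC0 (9 uM final) over 60 min at 37 °C after a 10 min compound preincubation.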
TDP1 cell CPT: qHTS for Inhibitors of human tyrosyl-DNA phosphodiesterase 1 (TDP1): qHTS in cells in presence of CPT; chicken DT40 Tdp1-/-;hTDP1 cells + 20 nM CPT, ATP luminescence, 48 h; Potency, µM (titrated, usually from 46.2 µM), inactives show top-dose activity change, negative = growth inhibition, most hits filed as inhibitors; actives 12% (n = 420,000); AID 686979, 2013; further: potency means the concentration at half of the fitted maximal effect; on the % scale 0 is the no-effect control and ±100 the full control effect; nearly all actives have a fitted effect of over 55% in size
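Chicken DT40 Tdp1-/- cells complemented with human TDP1, 400 cells/well, exposed to compounds plus 20 nM camptothecin for at least 48 h at 37 C; viability read as ATP content by CellTiter-Glo luminescence.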
Starred values were filed as active, the others as inactive; i = inactive; ? = inconclusive; . = not tested or not shown; ! = repeats disagree; [ ] = another dose, or the depositor's remark. Unless noted, the call rests on the fitted dose curve; in most records, active means well fitted curve in the direction sought with a large enough effect; inconclusive means small, poorly fitted or top-dose-only effect, or another doubt; inactive means no such curve, though single readings can be large; an effect the other way counts as inactive or inconclusive.

SMILES	IL1B secr inh	HepG2 tox	TGFb SMAD3 inh	DT40 TDP1 no CPT	ASM inhibitor	TDP1 cell CPT
Nc1ccc2nc(-c3cccnc3)[nH]c2c1	25	10%	10%	-23%	11%	-1%
CC(C)C(=O)OC/C(O)=C(\C#N)c1nc2ccccc2[nH]1	80	-1%	14%	-8%	2%	4%
C/C(=N\OCC(=O)N/N=C/c1ccccc1O)c1cccs1	247	-33%	?	4.6µM*	211%	4.1µM*
Cc1c(C(=O)NCc2ccccc2)oc2ccc(S(=O)(=O)N3CCC4(CC3)OCCO4)cc12	-11	-11%	-2%	21µM*	-8%	?
O=C(Cn1nnc(-c2ccc(CN3CCOCC3)cc2)n1)N(c1ccccc1)c1ccccc1	8	-2%	-7%	21µM*	1%	18µM*
CCOC(=O)c1cnc(SC)nc1Oc1cccc(NS(=O)(=O)c2ccc(C)cc2)c1	16	5%	3%	16µM*	-5%	?
COc1ccc(C2c3ccc(O)cc3Oc3ncn4nc(-c5cccnc5)nc4c32)cc1OC (stereo unspecified)	-25	-14%	?	12µM*	?	?
COc1ccc(OC)c(/C=N\NC(=O)c2ccc(-c3ccccc3)cc2)c1	i	-24%	3%	-14%	83%	?
CCN(CC)S(=O)(=O)c1cc(NC(=O)c2ccccc2OCc2c(C)noc2C)ccc1C	-10	-2%	-17%	16µM*	-2%	16µM*
CCOc1ccccc1NC(=O)Nc1ccon1	-6	-3%	-16%	-2%	11%	-8%
COc1ccc2nc3sc(C(=O)NCCCN4CCc5ccccc5C4)cc3cc2c1	-27	-57%	?	16µM*	34%	?
CN(C)CCNc1ncnc2c1sc1nc(N3CCCC3)c3c(c12)CC(C)(C)OC3	-82*	-53%	?	26µM*	-7%	?
CNC(=O)/C(C#N)=C/c1c(N2CCN(c3ccc(OC)cc3)CC2)nc2c(C)cccn2c1=O	?	-2%	35%	?	i	?
COc1ccccc1Nc1cc2cc(Br)ccc2c(=O)[nH]1	79	-34%	?	5.2µM*	20%	2.6µM*
Cc1nc(N/N=C/c2ccc(Br)cc2)cc(N2CCOCC2)n1	-18	-78%	30%	?	3%	7.3µM*
Cc1cc(C)c2nc(/N=C(\N)NC(=O)c3ccccc3)nc(C)c2c1	-27	12%	-1%	16µM*	7%	-24%
COc1ccc(NC(=O)C2CCCN(S(=O)(=O)c3ccc(Cl)cc3)C2)cc1 (stereo unspecified)	.	-1%	-27%	-1%	.	-1%
Cc1nc(C(C)N(C)Cc2nc(-c3ccc4c(c3)OCO4)no2)c(C)s1 (stereo unspecified)	-18	-8%	-11%	?	0%	23µM*
O=C(OCC(=O)N1CCN(S(=O)(=O)c2ccc(Cl)cc2)CC1)c1ccc([N+](=O)[O-])o1	?	-23%	-13%	?	0%	18µM*
Cc1cccc(NC(=O)c2cc(-c3cc(C)cc(C)c3O)n[nH]2)c1	-54*	-78%	?	?	-20%	?
CCOC(=O)N1CCC(NC(=O)c2ccc3c(c2)N(Cc2ccc(F)cc2)CCS3)CC1	-8	-7%	-7%	23µM*	459%	23µM*
CC(=O)Nc1cc(-c2ccccc2N(C)C)cn2c(-c3ccccc3)cnc12	6	-26%	-24%	23µM*	.	16µM*
CC(=O)Nc1cc(-c2ccc(N(C)C)cc2)cn2c(-c3ccc(F)cc3)cnc12	-6	-27%	-17%	?	.	?
Cn1c(-c2ccccc2)cc2onc(-c3ccccc3)c2c1=O	-8	-4%	-1%	21µM*	-3%	15µM*
O=C(CSc1c(Cl)cccc1Cl)N1CCC(c2nc3ccccc3s2)CC1	-16	-2%	-12%	21µM*	-11%	?
SMILES	IL1B secr inh	HepG2 tox	TGFb SMAD3 inh	DT40 TDP1 no CPT	ASM inhibitor	TDP1 cell CPT
COc1ccc(Nc2nn3c(=O)c4cc5c(cc4nc3s2)OCO5)c(OC)c1	.	5%	0%	?	.	?
CCCN(CCC)Cc1cc(=O)oc2cc(C)c(Cl)cc12	6	-15%	-12%	?	.	?
CC(C)c1ccc(OCc2nc(-c3ccccn3)no2)c(Br)c1	-54*	2%	18%	-27%	-9%	-15%
CCOc1ccc(Cn2nnc(C(=O)Nc3cccc(SC)c3)c2N)cc1	.	-37%	-18%	?	.	-29%
COc1ccc(CCNc2ncnc3onc(C)c23)c(OC)c1	.	-9%	-4%	0.52µM*	.	1.2µM*
O=C1[C@@H]2[C@H]3CC[C@H](C3)[C@@H]2C(=O)N1CCCCN1CCN(c2ncccn2)CC1	.	.	.	-17%	.	6%
Cn1nnnc1SCCNCc1cc(Cl)ccc1OCc1ccccc1	-9	-48%	?	23µM*	0%	26µM*
Cc1ccc(C(=O)N2CCC(N3CCN(Cc4ccc(F)cc4)C(=O)C3=O)CC2)cc1	.	3%	-16%	-10%	.	-4%
O=C(c1cccc(Cl)c1)N1CCC2CC1c1cc(N3CCOCC3)ccc12 (stereo unspecified)	12	-21%	-7%	?	8%	?
COc1ccc(CN2C(=O)C(CC(=O)NC(c3ccccc3)c3ccccc3)CC(C(=O)N(C)C)=C2C)cc1 (stereo unspecified)	-7	-2%	-6%	?	.	?
